Results taken from PMC4336329 (PLoS ONE, 2015).
Out of some 310,000 compounds screened, about 14,000 (4.5%) showed an effect of 50% or more. Effects have a minus sign here. The sample as a whole holds a higher share of strong results than the screen did.

What follows are molecules tested against human ether-à-go-go-related gene (hERG) potassium channel (human, UniProt Q12809) (assay: primary screen, population patch clamp on CHO cells stably expressing hERG; higher = less effect of the substance).
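Note: peak tail current of the secondary pulse compared with the same well before compound.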

Chain of human ether-à-go-go-related gene (hERG) potassium channel (Q12809 whole entry, looked up): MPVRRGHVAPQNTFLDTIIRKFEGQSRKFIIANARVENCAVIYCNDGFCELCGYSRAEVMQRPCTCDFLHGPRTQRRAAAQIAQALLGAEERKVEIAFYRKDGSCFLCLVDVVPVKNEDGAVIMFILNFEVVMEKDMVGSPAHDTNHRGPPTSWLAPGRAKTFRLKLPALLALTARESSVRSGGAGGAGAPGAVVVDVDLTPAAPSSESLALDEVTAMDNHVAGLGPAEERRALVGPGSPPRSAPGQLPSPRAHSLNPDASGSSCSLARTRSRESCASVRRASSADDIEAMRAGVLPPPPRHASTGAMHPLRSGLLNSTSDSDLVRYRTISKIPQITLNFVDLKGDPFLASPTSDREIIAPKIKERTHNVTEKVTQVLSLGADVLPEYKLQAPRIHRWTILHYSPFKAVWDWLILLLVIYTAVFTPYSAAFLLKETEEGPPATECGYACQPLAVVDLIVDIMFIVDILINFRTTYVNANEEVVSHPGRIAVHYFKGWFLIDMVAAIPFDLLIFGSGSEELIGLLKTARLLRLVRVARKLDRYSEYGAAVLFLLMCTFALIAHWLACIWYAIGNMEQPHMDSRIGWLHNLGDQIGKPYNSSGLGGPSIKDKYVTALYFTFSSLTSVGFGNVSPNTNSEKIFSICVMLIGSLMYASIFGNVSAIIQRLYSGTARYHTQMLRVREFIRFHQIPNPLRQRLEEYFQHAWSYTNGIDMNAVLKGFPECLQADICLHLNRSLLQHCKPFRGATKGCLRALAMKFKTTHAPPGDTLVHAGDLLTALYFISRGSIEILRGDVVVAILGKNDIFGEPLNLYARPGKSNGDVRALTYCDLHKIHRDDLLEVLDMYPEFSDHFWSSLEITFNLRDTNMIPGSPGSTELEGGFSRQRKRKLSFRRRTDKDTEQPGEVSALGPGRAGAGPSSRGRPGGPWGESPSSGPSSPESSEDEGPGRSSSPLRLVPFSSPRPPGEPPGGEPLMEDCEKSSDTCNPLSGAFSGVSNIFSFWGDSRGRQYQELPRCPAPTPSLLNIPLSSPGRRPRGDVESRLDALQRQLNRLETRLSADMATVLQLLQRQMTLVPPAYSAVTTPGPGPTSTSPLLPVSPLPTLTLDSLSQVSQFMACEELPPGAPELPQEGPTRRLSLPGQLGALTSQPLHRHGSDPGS

| Structure (SMILES) | hERG current change (%, negative = inhibition) at 10uM [%] |
| --- | --- |
| COc1ccc2cc(C(=O)C3CCCN(Cc4cnc(N5CCOCC5)s4)C3)ccc2c1 (stereo not shown) | 14.6 |
| C=CCN(CC=C)C(=O)C1CCN(S(=O)(=O)c2ccc(N3CCCC3=O)cc2)CC1 | 5.01 |
| CSc1ccccc1C(=O)NCC1CCCO1 (stereo not shown) | -11.8 |
| COc1ccc(Cl)cc1NC(=O)NCC1CCN(Cc2cc(C)ccc2C)CC1 | -67.7 |
| C=CCn1cc(C(=O)NCc2cccnc2)c(=O)c2cc(S(=O)(=O)N(CC)CC)ccc21 | -74.4 |
| Cc1ccccc1CN1CCN(S(=O)(=O)c2ccc(Cl)s2)CC1 | 3.24 |
| CC(C)(C)NCCCOc1ccc(Cl)cc1C(C)(C)C.O=C(O)C(=O)O | 1.96 |
| C[N+]1(CC(O)COCC2COc3ccccc3O2)CCOCC1.[I-] (stereo not shown) | 18.3 |
| COc1ccc(/C=N/n2cncn2)cc1Cn1cc([N+](=O)[O-])cn1 | -32.1 |
| Cc1cc(NC(=O)c2ccccc2)n(-c2ccccc2)n1 | 30.8 |
| O=[N+]([O-])c1ccc(N2CCN(c3ccccc3)CC2)nc1 | 4.96 |
| O=C(COc1ccccc1)NCC(=O)N1CCCCCC1 | 7.21 |
| Cc1oc(-c2cccc(Cl)c2)nc1CN1CCC(C(=O)N2CCN(c3ccccn3)CC2)CC1 | -68.5 |
| Cc1nc2sc(C(=O)O)c(N)c2c2c1COC(C)(C)C2 | 9.19 |
| Br.CCc1ccc(OCC(=O)NN2Cc3ccccc3C2=N)cc1 | -38.8 |
| COc1ccc(CCNC(=O)Cn2nc([N+](=O)[O-])c(Br)c2C)cc1OC | -0.503 |
| CN1CCc2nc(SCC(=O)Nc3cccc(F)c3)c(C#N)c(-c3cccs3)c2C1 | -62.3 |
| Br.CC(=O)Nc1ccc(-c2csc(N/N=C\c3ccncc3)n2)cc1 | 4.43 |
| COCCNS(=O)(=O)c1ccc(OCC(=O)N2CCc3ccccc3C2)c(Cl)c1 | -43.5 |
| O=C(Nc1ccc(Br)c(C(F)(F)F)c1)c1ccccc1 | 27.3 |
| O=C(Cc1ccc(S(=O)(=O)N2CCCC2)s1)N1CCOCC1 | -0.493 |
| Cc1noc2ncnc(Sc3ccc(Cl)cc3)c12 | 16.3 |
| CCN(c1ccccc1)S(=O)(=O)c1ccc(NN)nc1 | -12.2 |
| COc1cc(NC(=O)COC(=O)Cn2cnc3c2c(=O)n(C)c(=O)n3C)cc(OC)c1 | 1.05 |
| CCCCc1nc(C(N)=O)c2[nH]c(=O)n(-c3ccc(OC)cc3OC)c2n1 | 1.88 |
